The text below walks through data of PubChem BioAssay AID841 (Emory University Molecular Libraries Screening Center, 2007).

Screen size: about 140,000 compounds; about 2,100 (1.5%) were called active. The sample holds actives, similar compounds and a random draw of the others, so the mix is not that of the screen. Unmarked numbers belong to inactive results. Cut-off read from the data, not from the text of the source: active = protection mostly above about 24% (no sharp cut-off); inactive = mostly below about 26%.

This experiment is described as follows: compounds protecting cells from measles virus cytopathic effect, primary screen, measles RdRp inhibitor project, single point, MLSMR library, absorbance (AID 841). The following applies: Measles virus-infected cells, CPE protection, at 4 µM, hits give high values.
For the compound `Cc1ccc(C(=O)NCC2CCCO2)o1` (stereo not given), the protection (pct of control) was 45.6% (active).
Then `CCCN(CCC)c1c([N+](=O)[O-])c(=O)oc2ccccc12`, with 2.94%; and `COc1cc(C2C(N3C(=O)c4ccccc4C3=O)C(=O)N2c2ccc(C)c(C)c2)cc(OC)c1OC` (stereo not given), with 9.11%; and `Cn1nccc1CNC(=O)c1ccnn1C`, with 24.5%.
Under `C/C(CC(=O)Nc1cccc(F)c1)=N\NC(=O)C(=O)NC1CCCCC1` stands 2.76%; under `COc1ccc(Cl)cc1NC(=O)[C@@H]1CCCN1C(=O)c1cccs1`, 6.26%; under `O=C(OCC(O)C(O)COC(=O)c1ccccc1)c1ccccc1` (stereo not given), 37.5% (active).
Then `CCc1c(C)sc(NC(=O)/C=C/c2ccc3c(c2)OCO3)c1C(=O)OC`, with 3.56%; and `COc1ccccc1Oc1ccc(N/C=C2/CCCC2=O)cc1`, with 24.8%.
`CCc1cccc(CC)c1NC(=O)COc1ccccc1C(=O)c1cc(C#N)c(=O)n(C2CCCCC2)c1`: the protection (pct of control) was 11.3%.
Under `COc1cccc2c1OCC1COc3c(c(=O)n(C)c(=O)n3C)C21` (stereo not given) stands 23.9%.
Under `CCn1c2ccccc2c2cc(NC(=O)COC(=O)c3ccccc3Br)ccc21` stands 15.5%.
Then `COC(=O)c1ccc(C(=O)OC)c(NC(=S)N2CCCCC2)c1`, with 5.41%.
As for `CC(C)NC(=S)N1CCN(S(C)(=O)=O)CC1`, the protection (pct of control) is 39.7%.
Then `CC(C)c1nccn1S(=O)(=O)c1cc([N+](=O)[O-])ccc1Cl`, with 14.2%; and `COC(=O)c1sc(NC(=O)c2csc3c2CCCC3)nc1C`, with 49.9% (active).
Under `Cc1c(C(=O)N2CCOCC2)[nH]c2ccc(OCc3ccccc3)cc12` stands 11.5%; under `C/C(=N/NC(=S)Nc1ccccc1)c1ccc2c(c1)OCO2`, 20.8%.
Under `CC(C)(C)c1ccc(NC(=O)COC(=O)CCc2nc3ccccc3c(=O)[nH]2)cc1` stands 4.79%; under `CC(=O)N1C(C)c2ccccc2C(C)(C)CC12CCCCC2` (stereo not given), 1.83%; under `COC(=O)Cc1ccc(OCC(=O)Nc2ccc(OC(F)(F)F)cc2)cc1`, 9.11%.
`Cc1cc(C)c(NC(=O)CS(=O)CC(=O)Nc2cccnc2)c(C)c1` (stereo not given): the protection (pct of control) is 56.7% (active).
Under `CCc1cc(C(=O)OC)c(NC(=O)CC2Sc3ccc(C(F)(F)F)cc3NC2=O)s1` (stereo not given) stands 11.3%; under `COc1ccc(NC(=O)CN2C(=O)C(c3ccccc3)=NC23CCCCCC3)cc1OC`, 12%.
Under `CCOC(=O)CNC(=O)/C=C/c1c(Cl)cccc1Cl` stands 1.29%; under `Nc1nc(NC(=O)/C=C/c2ccccc2)nn1-c1ccccc1`, 3.85%.
On to `O=C(CCl)NNc1cccc(Cl)n1`, for which the protection (pct of control) was 28.9% (active).
With `CCCc1cc(-c2n[nH]c(=S)n2Cc2ccccc2)cs1`, the protection (pct of control) is 18%.
Under `O=C1CCCC2=C1C(c1ccccc1)n1c(s/c(=C/c3cccc(F)c3)c1=O)=N2` (stereo not given) stands 48.1% (active); under `O=c1cc(CSc2ccc(Cl)cc2)nc(N2CCOCC2)[nH]1`, 15.7%.
Then `CN(CCCC(=O)Nc1nccs1)S(=O)(=O)c1ccc(Cl)cc1`, with 15.3%; and `COc1ccc(NC(=O)COC(=O)Cn2c(C)nc3ccccc32)cc1OC`, with 50.1% (active).
Then `CCCCc1ccc(NC(=S)N2CCCC(CO)C2)cc1` (stereo not given), with 11.5%.
Consider `Cc1ccc(-c2nc3ccccc3[nH]2)cc1NC(=O)c1sc2ccccc2c1Cl`, for which the protection (pct of control) was 80.8% (active).
`FC(F)(F)c1nnc2ccc(N3CCN(c4ccccc4)CC3)nn12`: the protection (pct of control) is 1.66%.
Under `COc1ccc(NC(=O)c2sc(N3CCOCC3)nc2-c2ccccc2)c(OC)c1` stands 7.3%; under `Cc1ccc(S(=O)(=O)N(C)C)cc1NC(=O)COC(=O)c1c(C)noc1C`, 9.42%; under `Cc1ccc(-c2nn(-c3ccccc3)cc2/C=N/NC(=O)c2ccc3c(c2)OCO3)cc1`, 11.1%.
Under `N#CCSc1nc2c(c(=O)n1Cc1ccccc1)C1(CCCC1)Cc1ccccc1-2` stands 1.58%.
Then `CCn1nc(C(=O)OCC(=O)N2c3ccccc3CC2C)c2ccccc2c1=O` (stereo not given), with 10.5%; and `CCOc1ccccc1C1C(C(=O)OC)=CN(C)C=C1C(=O)OC`, with 48.9% (active).
Regarding `O=C1CCCC(O)=C1N=Nc1ccc2ncsc2c1`, the protection (pct of control) was 4.07%.
Then `O=C(CS(=O)(=O)Cc1ccccc1)Nc1cccnc1`, with 20.4%; and `COc1ccc(S(=O)(=O)Nc2ccc(F)cc2)c(C)c1C`, with 62% (active).
Then `CC(=C1C(=O)c2ccccc2C1=O)N1CCN(c2ccccn2)CC1`, with 4%; and `COc1cc(/C=N/O)ccc1OCc1ccc([N+](=O)[O-])cc1`, with 30%.
Then `NC(=O)CCC(NS(=O)(=O)c1ccc(Cl)cc1)C(=O)NCc1ccccc1Cl` (stereo not given), with 5.12%; and `CN(C)c1ccc(/C=N/NC(=O)c2ccc(Cn3cc(Br)cn3)o2)cc1`, with 28.3% (active); and `CCCCN=C(N)/C(C(=O)OCC)=C(\O)c1ccc(OC)cc1`, with 6.3%.
As for `COC(=O)c1sccc1NC(=O)c1csc2c1CCCC2`, the protection (pct of control) is 9.63%.
Then `COc1ccc2c(c1)cc1n2CCN=C1NN`, with 25.1% (active).
Under `O=C(COC(=O)c1ccccc1)Nc1ccccc1Sc1ccccc1` stands 6.19%; under `Cc1ccc2nc(SCc3cn4c(C)cc(C)nc4n3)[nH]c2c1`, 15.7%.
On to `O=C(/C=C/c1ccc2c(c1)OCO2)NCc1ccc(F)cc1`, for which the protection (pct of control) was 5.86%.
Then `Cc1cccc(OCCNC(=S)NC(=O)c2cccnc2)c1`, with 16.7%.
Under `COc1ccc(C(=O)N(Cc2ccc(N(C)C)cc2)C2CCS(=O)(=O)C2)cc1` (stereo not given) stands 1.51%; under `CN(c1ccccc1)S(=O)(=O)c1cccc(NC(=O)Cc2c(F)cccc2Cl)c1`, 5.27%; under `Cn1ncc2c(Nc3cccc4ccccc34)ncnc21`, 3.59%.
Under `CCc1ccc(-c2cc(C(=O)NN3CCN(C)CC3)c3ccccc3n2)cc1` stands 5.27%.
For the compound `COc1ccccc1NC(=O)CSc1nc2sc(C)c(C)c2c(=O)n1Cc1ccco1`, the protection (pct of control) was 48.9% (active).
Under `CCCc1ccc(-c2csc(NC(=O)Cc3cccs3)n2)cc1` stands 25%.
Then `Cc1cc(C)c(C2C3=C(Nc4c2c(C)nn4-c2ccccn2)c2ccccc2C3=O)c(C)c1` (stereo not given), with 7.66%; and `COCCCNC(=S)NC(=O)c1ccc([N+](=O)[O-])cc1`, with 65.1% (active); and `O=C(Nc1cccc(S(=O)(=O)N2CCCCC2)c1)c1ccc2c(c1)OCO2`, with 8.22%.
Under `CCOc1ccc(Nc2nc(Cc3nnc(SCC(=O)c4ccc(C)cc4)o3)cs2)cc1` stands 31.3% (active); under `COc1ccc(NC(=O)Cn2c(=O)n(Cc3ccco3)c(=O)c3ccccc32)cc1`, 4.73%; under `Cn1c2c(c(=O)n(C)c1=O)C1c3ccccc3OCC1C(C)(C)O2` (stereo not given), 12.9%.
As for `CCN(CC)C(=O)c1sc(NC(=O)c2ccco2)c(C#N)c1C`, the protection (pct of control) was 10.4%.
`Cc1cc([N+](=O)[O-])c(-c2ccc(/C=N/n3cnnc3)o2)cc1Cl`: the protection (pct of control) is 33.8%.
Then `COC(=O)[C@H](Cc1ccccc1)NC(=O)[C@@H]1C[C@H]1[C@@H](NC(=O)OCc1ccccc1)c1ccccc1`, with 49.5% (active); and `CC(C)C(=O)Nc1ccc(C(=O)NNC(=O)c2cccs2)cc1`, with 6.3%.
Then `Cc1c(C(=O)NCCN2C(=O)S/C(=C\c3cccs3)C2=O)cccc1[N+](=O)[O-]`, with 19.9%.
`C=CCc1ccccc1OCC(=O)N/N=C/c1ccccc1OCC`: the protection (pct of control) was 1.64%.
Then `CCOc1ccc(Nc2nc(Cc3nnc(SCC(=O)NC4CCCC4)n3C)cs2)cc1`, with 4.14%; and `CCC(=O)Nc1c(S(=O)(=O)c2ccccc2)c2nc3ccccc3nc2n1Cc1ccccc1`, with 8.35%; and `CCOc1cc(C(=O)Nc2c(C)ccc3nsnc23)cc(OCC)c1OCC`, with 37.8% (active).
Then `O=C(NC(CC(=O)N1CCN(c2ccccc2)CC1)c1ccccc1)c1ccccc1Cl` (stereo not given), with 5.39%.
Under `CCc1ccc2nc3sc(C(=O)Nc4nnc(CC)s4)c(N)c3cc2c1` stands 1.37%.
Consider `Cc1ccc(S(=O)(=O)NCC(=O)N(CC(=O)NC2CCCCC2)Cc2ccco2)cc1`, for which the protection (pct of control) is 39.7%.
Under `Cc1ccccc1C(CC(=O)c1cccs1)C(C#N)C#N` (stereo not given) stands 1.36%; under `CCCCCCCCCOC1OC(CO)C(O)C(O)C1NC(C)=O` (stereo not given), 19.9%; under `Cc1cc(OC(=O)c2c(Cl)cccc2Cl)nc(C)n1`, 8.28%.
Then `CCc1ccc(NC2Nc3cc(C)nn3S2)cc1` (stereo not given), with 40.8% (active); and `CC1(C)CC(=O)C(C=NCc2cccnc2)=C(O)C1`, with 2.03%; and `O=C(C1CCCO1)N1CCN(C(=S)Nc2cccc(Cl)c2)CC1` (stereo not given), with 19.2%.
Turning to `O=C(CN1C(=O)/C(=C\c2ccccc2F)SC1=S)Nc1nc2ccccc2s1`, the protection (pct of control) was 6.1%.
Under `COc1ccc(Cl)cc1C(=O)NCc1cn(C)nc1C` stands 42.3% (active).
Then `Cc1ccc(NC(=O)CSCC(=O)NC2CCCCC2)cc1`, with 36.4%; and `CCc1ccc(Oc2coc3cc(OC(=O)c4cc5ccccc5oc4=O)ccc3c2=O)cc1`, with 5.53%.
As to `CCOC(=O)c1c(C)n(C)c2ccc(OC)c(NS(=O)(=O)CC)c12`, the protection (pct of control) was 7.46%.
`COc1cc(C)c(C(C)C)cc1S(=O)(=O)n1ccnc1`: the protection (pct of control) was 24.3%.
Under `CN1CCN(S(=O)(=O)c2ccc(NC(=S)NC(=O)C3CC3)cc2)CC1` stands 7.47%.
Under `CCCC(=O)N1c2ccc(-c3csc(N)n3)cc2CC1C` (stereo not given) stands 79.2% (active); under `O=C(COc1ccccc1)NCc1ccc2c(c1)OCO2`, 17.1%; under `Cc1cc(C)nc(SC2CCCCC2NS(=O)(=O)c2ccc(Cl)cc2)n1` (stereo not given), 24.5%.
